Results published in PubChem BioAssay (EPA / NIEHS).
Several values for one entry are separate records, joined by “and”; a condition that tells them apart may be missing. Identical values can stand only once. Records with an inconclusive call do not appear. More than one record can exist for a structure, and the calls need not agree. Activity calls are given as the source filed them. How the source made its calls, unless noted: active means hit-call score of the fitted dose curve at least 0.9, where 1 is the maximum; inconclusive means response in the unintended direction; inactive means score below 0.9.

How the values were obtained:
[1] = read-out: UDP glucuronosyltransferase (UGT1A1), UGT1A1 (gene 54658); experiment: LTEA_HepaRG_UGT1A1: Life Technologies and Expression Analysis (LTEA) Assay for UDP glucuronosyltransferase (UGT1A1) using HepaRG (AID 2283538; active means hit-call score of the fitted dose curve at least 0.9, where 1 is the maximum; inactive means score below 0.9); details: mRNA level, 48 h; actives raise or lower the signal
Summary of the method: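 Human liver HepaRG cultures receive test chemical for 48 h, up to 100 uM in 0.5% DMSO, with phenobarbital induction controls. UGT1A1 mRNA is measured by qRT-PCR and normalized to ACTB, GAPDH and POLR2A.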

[2] = read-out: UDP glucuronosyltransferase (UGT1A6), UGT1A6 (gene 54578); experiment: LTEA_HepaRG_UGT1A6: Life Technologies and Expression Analysis (LTEA) Assay for UDP glucuronosyltransferase (UGT1A6) using HepaRG (AID 2283539; active means hit-call score of the fitted dose curve at least 0.9, where 1 is the maximum; inactive means score below 0.9); details: mRNA level, 48 h; actives raise or lower the signal
Summary of the method: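 Endpoint is UGT1A6 transcript induction or loss in a human liver cell line, quantified by TaqMan qRT-PCR 48 h after dosing. Concentrations ran from 100 uM downward in half-log steps in 0.5% DMSO; activity was fitted in both directions versus vehicle.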

[3] = read-out: X-box binding protein 1 (XBP1), XBP1 (gene 7494); experiment: LTEA_HepaRG_XBP1: Life Technologies and Expression Analysis (LTEA) Assay for X-box binding protein 1 (XBP1) using HepaRG (AID 2283540; active means hit-call score of the fitted dose curve at least 0.9, where 1 is the maximum; inactive means score below 0.9); details: mRNA level, 48 h; actives raise or lower the signal
Summary of the method: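 Human HepaRG monolayers receive test chemical for 48 h across an eight-point half-log series starting at 100 uM. XBP1 mRNA gain or loss is scored against DMSO by qRT-PCR.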

[4] = LTEA_HepaRG_LDH_cytotoxicity: Cytotoxicity Assessment in the Life Technologies and Expression Analysis (LTEA) Assay (AID 2283563);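 on AC50: LDH activity released into spent culture medium as a marker of cell death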
Summary of the method: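 Human HepaRG hepatic cells are treated with test chemicals for 48 h at up to 100 uM in 0.5% DMSO. Cytotoxicity is scored from medium LDH against the vehicle control.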

[5] = ATG_XTT_Cytotoxicity: Cytotoxicity Assessment in the Attagene TRANS-FACTORIAL HepG2 Assay (AID 2283584);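 on AC50: XTT signal for cell number as viability in transfected HepG2 cells; cells exposed to compound for 24 h before reading; active means loss of viability signal versus DMSO baseline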
Summary of the method: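 Transfect HepG2 with GAL4-UAS reporter units, dose compound, incubate 24 h, then measure viable cell number by XTT. Fit concentration response against DMSO baseline.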

[6] = TOX21_p53_BLA_p2_viability: Viability Assessment in the Tox21 HCT-116 p53 Agonism Beta-lactamase Assay, Phase 2 (AID 2283591);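 further: actives lower the ATP signal meaning cytotoxicity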
Summary of the method: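 HCT116 p53-bla cells, 4000/well, dosed after 5 h plating (217-fold dilution of DMSO stocks) and incubated 16 h at 37C. Viability taken as cellular ATP by CellTiter-Glo luminescence after 30 min RT; signal loss marks cytotoxicity.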

[7] = biological target: Cellular tumor antigen p53 (Homo sapiens) (UniProt P04637); experiment: TOX21_p53_BLA_p2_ratio: Tox21 HCT-116 p53 Agonism Beta-lactamase Assay, Ratio, Phase 2 (AID 2283592)
Summary of the method: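 An inducible beta-lactamase reporter in HCT116 cells signals p53 pathway activation. After 16 h chemical exposure at 37C, cells load CCF4-AM substrate for 2 h at room temperature; activity is the cleaved/uncleaved emission ratio relative to DMSO.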

[8] = TOX21_p53_BLA_p3_viability: Viability Assessment in the Tox21 HCT-116 p53 Agonism Beta-lactamase Assay, Phase 3 (AID 2283593);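 further: cells exposed to compound for 16 h before reading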
Summary of the method: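 HCT116 cells, 4000/well, dosed 5 h after plating by pin transfer (217-fold dilution from DMSO stock) and incubated 16 h at 37C, 5% CO2. Viability read as ATP luminescence with CellTiter-Glo after 30 min at room temperature.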

[9] = biological target: Cellular tumor antigen p53 (Homo sapiens) (UniProt P04637); experiment: TOX21_p53_BLA_p3_ratio: Tox21 HCT-116 p53 Agonism Beta-lactamase Assay, Ratio, Phase 3 (AID 2283596)
Summary of the method: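 HCT116 p53-bla cells (4000/well) given compound in DMSO (217-fold dilution) after 5 h, incubated 16 h at 37C. CCF4-AM substrate 2 h at room temperature; 460/530 nm emission ratio, gain fitted against DMSO.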

[10] = TOX21_p53_BLA_p4_viability: Viability Assessment in the Tox21 HCT-116 p53 Agonism Beta-lactamase Assay, Phase 4 (AID 2283597);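 further: hits lower the luminescence signal meaning cytotoxicity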
Summary of the method: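 Compound exposure of HCT116 cells lasts 16 h at 37C, 5% CO2, with DMSO stocks diluted 217-fold. Cellular ATP is then quantified by CellTiter-Glo luminescence after 30 min at room temperature.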

[11] = biological target: Cellular tumor antigen p53 (Homo sapiens) (UniProt P04637); experiment: TOX21_p53_BLA_p5_ratio: Tox21 HCT-116 p53 Agonism Beta-lactamase Assay, Ratio, Phase 5 (AID 2283599)
Summary of the method: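 HCT-116 p53-bla cells (4000/well) plated 5 h, dosed with compound (217-fold DMSO dilution) for 16 h at 37 C; CCF4-AM substrate 2 h at room temperature. Activity is the 460/530 nm emission ratio (405 nm excitation), fitted in gain-of-signal direction versus DMSO.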

[12] = TOX21_p53_BLA_p5_viability: Viability Assessment in the Tox21 HCT-116 p53 Agonism Beta-lactamase Assay, Phase 5 (AID 2283600)
Summary of the method: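 Counter-readout for cytotoxicity: ATP-dependent luminescence from CellTiter-Glo, read in the beta-lactamase wells after 30 min at RT, following a 16 h compound exposure at 37C.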

[13] = biological target: Cellular tumor antigen p53 (Homo sapiens) (UniProt P04637); experiment: TOX21_p53_BLA_p4_ratio: Tox21 HCT-116 p53 Agonism Beta-lactamase Assay, Ratio, Phase 4 (AID 2283601)
Summary of the method: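 HCT-116 p53 beta-lactamase reporter cells (4000/well) preincubated 5 h, then compound (217-fold dilution of DMSO stock) for 16 h at 37C. CCF4-AM substrate added 2 h at room temperature; 460/530 nm emission ratio fitted upward versus DMSO.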

[14] = Tanguay_ZF_120hpf_YSE_legacy: (Legacy) Oregon State University Tanguay Lab 120 Hour Post-fertilization zebrafish Assay for Yolk Sac Edema (AID 2283634);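 on AC50: actives raise the incidence of yolk sac edema above the DMSO baseline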
Summary of the method: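 Readout: presence or absence of yolk sac edema at 120 hpf, fitted upward against DMSO controls. Exposure ran statically from 6 hpf in dechorionated embryos kept at 28C.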

[15] = Tanguay_ZF_120hpf_AXIS_legacy: (Legacy) Oregon State University Tanguay Lab 120 Hour Post-fertilization zebrafish Assay for Body Axis Malformation (AID 2283635);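 on AC50: potency for an increased fraction of larvae scored with body axis malformation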
Summary of the method: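 Static 6–120 hpf chemical exposure of dechorionated wild-type 5D zebrafish, one per well at 28C; morphology endpoint scored binary at 120 hpf relative to DMSO control.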

[16] = Tanguay_ZF_120hpf_EYE_legacy: (Legacy) Oregon State University Tanguay Lab 120 Hour Post-fertilization zebrafish Assay for Eye Malformation (AID 2283636);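 further: binary presence or absence of eye malformation scored by brightfield in 120 hpf larvae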
Summary of the method: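 Dechorionated Tropical 5D zebrafish embryos, one per well from 6 hpf, static exposure to 120 hpf at 28C, 0.64% DMSO. Eye malformation scored present/absent by brightfield; dead embryos not scored.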

[17] = Tanguay_ZF_120hpf_SNOU_legacy: (Legacy) Oregon State University Tanguay Lab 120 Hour Post-fertilization zebrafish Assay for Snout Malformation (AID 2283637)
Summary of the method: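 Dechorionated tropical 5D wild-type zebrafish embryos exposed statically from 6 to 120 hpf at 28C, one per well, in 0.64% DMSO. Snout malformation scored as present/absent by brightfield at 120 hpf; dead embryos not scored.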

[18] = Tanguay_ZF_120hpf_JAW_legacy: (Legacy) Oregon State University Tanguay Lab 120 Hour Post-fertilization zebrafish Assay for Jaw Malformation (AID 2283638);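 on AC50: active means more embryos with jaw malformation than DMSO controls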
Summary of the method: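 Static waterborne exposure of dechorionated wild-type (Tropical 5D) zebrafish from 6 to 120 hpf at 28C, 0.64% DMSO vehicle; 5uM trimethyltin chloride served as positive control. Jaw morphology recorded as binary at 120 hpf.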

[19] = Tanguay_ZF_120hpf_OTIC_legacy: (Legacy) Oregon State University Tanguay Lab 120 Hour Post-fertilization zebrafish Assay for Otic Vesicle Malformation (AID 2283639)
Summary of the method: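 Otic vesicle malformation is read as a yes/no morphology call at 120 hpf. Exposure is static at 28C with 0.64% (vol/vol) DMSO; embryos that die are excluded from non-mortality endpoints.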

[20] = Tanguay_ZF_120hpf_MORT_legacy: (Legacy) Oregon State University Tanguay Lab 120 Hour Post-fertilization zebrafish Assay for Mortality (AID 2283633)
Summary of the method: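 Mortality endpoint from a multiplexed whole-embryo zebrafish screen. Dechorionated wild-type embryos received compound at 6 hpf and remained under static exposure at 28C until 120 hpf, with death noted as a present/absent call.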

Measured: AC50

Chain of Cellular tumor antigen p53 (Homo sapiens) (P04637 whole entry, looked up): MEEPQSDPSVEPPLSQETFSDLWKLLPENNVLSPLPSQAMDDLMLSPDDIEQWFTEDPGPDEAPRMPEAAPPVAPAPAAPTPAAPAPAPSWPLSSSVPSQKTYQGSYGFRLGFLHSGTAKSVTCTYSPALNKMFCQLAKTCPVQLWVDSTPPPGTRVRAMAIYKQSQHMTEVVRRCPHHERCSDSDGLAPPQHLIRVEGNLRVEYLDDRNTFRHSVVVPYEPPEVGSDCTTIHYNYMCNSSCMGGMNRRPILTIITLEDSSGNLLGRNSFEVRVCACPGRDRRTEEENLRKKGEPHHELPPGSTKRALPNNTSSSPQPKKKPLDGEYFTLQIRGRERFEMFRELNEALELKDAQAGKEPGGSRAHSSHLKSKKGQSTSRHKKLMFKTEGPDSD

ClC1=C(Cl)C(Cl)(Cl)C(Cl)=C1Cl
active: [8] 5.7 µM and 3.42 µM | [9] 19.2 µM and 2.22 µM
not listed: [20]
inactive: all other assays above

Oc1cccc(O)c1
not listed: [20]
inactive: all other assays above

CCCOC(=O)c1ccc(O)cc1
active: [14] 35 µM | [15] 46.4 µM | [17] 39.3 µM | [18] 10 µM | [19] 40 µM
not listed: [2] | [20]
inactive: all other assays above

OC1CCC(C2CCCCC2)CC1 (configuration not stated)
not listed: [10] | [20]
inactive: all other assays above

CCCCC(CC)COC(=O)CCCCC(=O)OCC(CC)CCCC (configuration not stated)
not listed: [7] | [10]
inactive: all other assays above

COC(=O)CCCCC(=O)OC
not listed: [2] | [14]
inactive: all other assays above

CC[C@H](c1ccc(O)cc1)[C@@H](CC)c1ccc(O)cc1
active: [1] 83.3 µM | [3] 85.6 µM | [4] 76.1 µM | [5] 144 µM and 133 µM and 164 µM | [6] 61.7 µM | [7] 66.6 µM | [9] 14.4 µM | [10] 57.8 µM | [11] 67.1 µM | [12] 75.7 µM | [13] 60.1 µM
inactive: [5] | [6] | [7] | [8] | [9] | [10] | [11] | [12] | [13] | [14] | [15] | [16] | [17] | [18] | [19]

CCCCCCCCC(=O)O
not listed: [2]
inactive: all other assays above

CC#C[C@]1(O)CC[C@H]2[C@@H]3CCC4=CC(=O)CCC4=C3[C@@H](c3ccc(N(C)C)cc3)C[C@@]21C
active: [1] 77.2 µM | [2] 79.8 µM | [3] 53.4 µM | [4] 11.5 µM | [7] 45.2 µM and 19.9 µM | [9] 20.1 µM | [11] 72.6 µM and 22 µM | [13] 65.8 µM and 20.7 µM | [14] 73.3 µM | [15] 82.8 µM
inactive: [5] | [6] | [8] | [9] | [10] | [12] | [20] | [16] | [17] | [18]

C#C[C@]1(O)CC[C@H]2[C@@H]3CCC4=CC(=O)CC[C@@H]4[C@H]3CC[C@@]21C
active: [1] 2.19 µM
inactive: [2] | [3] | [4] | [5] | [14] | [15] | [16] | [17] | [18] | [19]

c1ccc2c(c1)ccc1ccccc12
active: [1] 7.77 µM
not listed: [8] | [11] | [12] | [19]
inactive: all other assays above

COCC(C)OCC(C)O (configuration not stated)
inactive: [1] | [2] | [4] | [5] | [20] | [16] | [17] | [18] | [19]
active: [3] 50 µM

O=c1c(-c2ccc(O)cc2)coc2cc(O)ccc12
not listed: [20]
inactive: all other assays above

CC(C)(C)c1ccc(O)c(C(C)(C)C)c1
active: [6] 42.4 µM | [8] 63.6 µM and 86.7 µM | [9] 77.4 µM and 79.4 µM | [10] 42.7 µM | [11] 57.1 µM and 60.2 µM | [12] 42.7 µM | [13] 72.4 µM
inactive: [1] | [3] | [4] | [5] | [6] | [7] | [10] | [12] | [13] | [14] | [15] | [16] | [17] | [18] | [19]

CCC(=C(c1ccc(O)cc1)c1ccc(OCCN(C)C)cc1)c1ccccc1
active: [4] 80.5 µM | [5] 18.4 µM and 34.2 µM and 6.67 µM
inactive: [1] | [2] | [3] | [20] | [14] | [15] | [16] | [17] | [18] | [19]

CC(C)(C)c1cccc(C(C)(C)C)c1O
not listed: [2] | [15] | [20]
inactive: all other assays above
